Measurements published in PubChem BioAssay AID743285 (National Center for Advancing Translational Sciences (NCATS), 2014).
Screen size: about 1,100 compounds; fewer than 10 were called active. Calls follow the shape of the dose curve; as a rule, active = well fitted curve in the direction sought with a large enough effect; inconclusive = small, poorly fitted or top-dose-only effect, or another doubt; inactive = no such curve, though single readings can be large or run the other way. Only a sample is shown.

test: qHTS for Inhibitors of PI5P4K: ADP-Glo counter assay; settings: ADP-Glo detection counter-screen, luciferase luminescence, no enzyme; series mostly up to 76.9 µM
Excerpt: In addition to finding PI5P, we discovered the type II phosphatidylinositol 5-phosphate 4-kinase (PI5P4K) family (alpha, beta, gamma isoforms) that catalyze the conversion of PI5P to PI(4,5)P2. Alternatively, PI(4,5)P2 can also be synthesized through phosphatidylinositol-4-phosphate (PI4P) by the type I phosphatidylinositol 4-phosphate 5-kinases (PI4P5K). These PI5P4K enzymes therefore represent one way by which cells can regulate endogenous PI5P levels and play important roles in insulin signaling and in stress responses. […] A qHTS PI5P4K-alpha ADP-Glo assay was developed to identify specific modulators of human PI5P4K, phosphatidylinositol-5-phosphate 4-kinase (Type II PIPK). This assay was screened against the MLSMR containing ~400,000 small molecules (PubChem AID 652105). To confirm that the hits were not interacting with the detection enzyme system, a 1536-well counterscreen against the ADP-Glo kit (Promega) was utilized, as described in Davis et al., 2013 [1]. For this assay, an ATP/ADP mix of 80% ATP and 20% ADP was used to mimic the PI5P4K-alpha enzyme reaction. […] Therefore, true inhibitors of PI5P4K-alpha should have no activity in this assay. Davis et al., PLoS One. 2013;8(1):e54127. NIH Chemical Genomics Center [NCGC] NIH Molecular Libraries Probe Centers Network [MLPCN] MLPCN Grant: MH096575 Assay Submitter (PI): Atsuo Sasaki, Beth Israel Deaconess Medical Center
Two micoliter of assay buffer (0.038 M HEPES pH 7.4, 0.28 mM EGTA, 0.1% CHAPS, 7.5% DMSO) was dispensed into Greiner white solid bottom 1536-well assay plates. Compounds were then transferred via Kalypsys pin tool equipped with 1536-pin array (10 nL slotted pins, V&P Scientific, San Diego, CA). Next, 1 uL of ATP / ADP mix (4 uM ATP / 1 uM ADP final concentrations in 20 mM HEPES pH 7.4, 60 mM MgCl2, and 0.1% CHAPS) was added for a total reaction volume of 3 uL. The plates were incubated at room temperature for 60 minutes. To detect the activity, 2 uL of ADP-Glo reagent 1 was added to each well followed by 45 min room temperature incubation. Then, 4 uL of ADP-Glo reagent 2 was added to each well and the plates were incubated further for 30 min at room temperature. Finally, luminescence signal was detected using the PerkinElmer ViewLux plate reader (30 sec exposure). The data was normalized to control wells with 20% ADP / 80% ATP and wells with 100% ATP.

Row | SMILES | outcome
1 | Cc1cnc(NC(=O)CSc2c(Cl)cccc2Cl)s1 | inactive
2 | Cc1cc(=O)n2[nH]c(-c3sccc3-n3c(C)ccc3C)cc2n1 | inactive
3 | O=C(Cc1cccs1)N(CC1CCCO1)C1(C(=O)NC2CCCCC2)CCCCC1 (stereo not given) | inactive
4 | CCOC(=O)C1Nc2ccc(C(F)(F)F)cc2C2C=CCC12 (stereo not given) | inactive
5 | O=C1CC(c2ccccc2)=NN1c1ccc([N+](=O)[O-])cc1 | inactive
6 | CC(=O)N1c2ccc(S(=O)(=O)NCCC(=O)N(C)C3CCCCC3)cc2CC1C (stereo not given) | inactive
7 | O=C(COc1ccc(-n2cnnn2)cc1)Nc1ccccc1Cl | inactive
8 | Cc1cccnc1NC(=O)CSc1nnc(COc2ccc(C(C)C)cc2)n1C | inactive
9 | O=C(Nc1ccc(S(=O)(=O)Nc2nccs2)cc1)c1cc(-c2ccncc2)nc2ccccc12 | inactive
10 | Cc1csc(=O)n1CCC(=O)OCC(=O)Nc1ccc(N2CCOCC2)cc1 | inactive
11 | CCC(c1nnnn1Cc1ccco1)N(CCc1ccccc1)Cc1cc2ccc(OC)cc2[nH]c1=O (stereo not given) | inactive
12 | Cc1ccc(C(c2nnnn2CS(=O)(=O)c2ccc(C)cc2)N2CCC(C)CC2)cc1 (stereo not given) | inactive
13 | COc1cccc2c(C)c(C(=O)O)[nH]c12 | inactive
14 | CC(CNC(=O)c1ccc(Br)o1)NC(=O)c1ccc(Br)o1 (stereo not given) | inactive
15 | Cc1ccc(Cc2c(-c3ccco3)nc3ccc(Cl)cn23)cc1 | inactive
16 | OCCNc1nc(Nc2ccc(Cl)c(Cl)c2)nc2ccccc12 | inactive
17 | O=C(c1cc(-c2ccco2)nc2ccccc12)N(Cc1nnc(-c2ccc(Cl)cc2)o1)C1CC1 | inactive
18 | O=C(c1cc2c(s1)CCC2)N1CCN(c2ccccc2)CC1 | inactive
19 | O=C(c1cccnc1)N(c1cc2sc(=O)oc2c2ccccc12)S(=O)(=O)c1ccccc1 | inactive
20 | COc1ccc(C(=O)N2CCC(C(=O)Nc3ccc(C)cc3)CC2)cc1 | inactive
21 | COc1ccc(OCCCC(=O)Nc2nnc(C3CCCO3)s2)cc1 (stereo not given) | inactive
22 | Cc1cc(NC(=O)Nc2ccccc2[N+](=O)[O-])no1 | inactive
23 | O=c1oc2cc(O)ccc2cc1-c1ccc(F)cc1 | inactive

Row | SMILES | outcome
24 | COCCNC(=O)Nc1ccc2nc(-c3ccco3)c(-c3ccco3)nc2c1 | inactive
25 | COc1ccc(S(=O)(=O)/N=C2\C=C(NS(=O)(=O)c3ccccc3)C(=O)c3ccccc32)cc1 | inactive
26 | COc1ccc(CCCc2nnc(SCc3nc4ccccc4c(=O)[nH]3)n2C)cc1 | inactive
27 | CCOC(=O)c1cc2c(=O)[nH]c(C(Cl)(Cl)Cl)nc2o1 | inactive
28 | OCCCNc1nccc(-c2cc(Nc3cccc(Cl)c3)ncn2)n1 | inactive
29 | O=S(=O)(Nc1ccc2cn[nH]c2c1)c1ccccc1 | inactive
30 | COc1cccc(C(=O)Nc2nc3ccc(S(C)(=O)=O)cc3s2)c1 | inactive
31 | O=c1[nH]c2ccccc2n2c(-c3ccccc3)nnc12 | inactive
32 | O=C(Cn1cnc2c(OCc3ccccc3)ncnc21)NCc1nc2ccccc2[nH]1 | inactive
33 | O=C(Nc1nc(-c2ccncc2)cs1)C1COc2ccccc2O1 (stereo not given) | inactive
34 | COc1cc(=O)[nH]c(=O)n1C(=O)Cc1ccccc1 | inactive
35 | COc1ccc(-c2cc(C(=O)Nc3ccccc3O)c3ccccc3n2)cc1 | inactive
36 | Cc1cccc(C)c1NC(=O)C(c1ccc(C(F)(F)F)cc1)n1c(=O)c(-c2ccco2)nc2ccccc21 (stereo not given) | inactive
37 | O=C(NC1CCCCC1)C(c1cc2ccccc2o1)n1c(=O)c(-c2ccco2)nc2ccccc21 (stereo not given) | inactive
38 | COc1ccc(C(CNC(=O)c2ccc(OCc3cscn3)cc2)N2CCCC2)cc1 (stereo not given) | inactive
39 | Cc1cc2nc(-c3ccco3)c(Cc3cccc(F)c3)n2c(C)c1Br | inactive
40 | O=C(CCNS(=O)(=O)c1ccc(Br)s1)NCc1ccccc1Cl | inactive
41 | C[C@H](NC(=O)c1nc[nH]c1C(=O)N[C@@H](C)C(=O)OC(C)(C)C)C(=O)OC(C)(C)C | inactive
42 | CC(Oc1ccc(F)cc1)C(=O)N1CCN(c2ncccn2)CC1 (stereo not given) | inactive
43 | Cn1c(SCC(=O)Nc2ccc(Cl)cc2)nc(O)cc1=O | inactive
44 | Cc1ccc(Cn2c(C)nc3c(c2=O)c2nc4ccccc4nc2n3Cc2ccco2)cc1 | inactive
45 | O=C(COC(=O)c1ccccc1O)NCc1ccco1 | inactive
